We go through 69 compounds from ChEMBL document CHEMBL4513216, “Probing the Open Global Health Chemical Diversity Library for Multistage-Active Starting Points for Next-Generation Antimalarials” (ACS Infect Dis, 2020).

The whole screen tested about 69,000 compounds, of which about 8,600 (12%) showed an effect of 50% or more. For the sample, strong results were picked, then their nearest neighbours and some compounds at random.

In the test the test system is Plasmodium berghei. Nature of the test: Screen against P. berghei liver stage (PbLuc), transformed with Luciferase, at 10uM. The class given is functional, HepG2. To be noted: tested at 10 uM.
Turning to `Nc1ccnc(N2CCC(c3nccn3CC3CC3)CC2)n1`, the INHIBITION was found to be -16.3%. As for `CC1=CCN(S(=O)(=O)c2cccc(C(=O)N3CCOCC3)c2)CC1`, the figure is 37.1%. The value for `CN(C)CC1CCCCN1C(=O)c1ccc(N2CCOCC2)cc1` (centres undefined) was 23.4%; that for `CCn1nc(C)c2nc(C)nc(NCCc3ccc(C)cc3)c21` was 62.7%; that for `Cc1noc(C)c1CN1CCOC2(CCCN(c3ccccn3)C2)C1` (centres undefined) was 20.9%.

For the compound `COc1ccccc1CN(CC1CCCO1)C(=O)c1csnn1` (centres undefined), the INHIBITION is given as 18.4%. The value for `CN(C)C(=O)[C@@H]1C[C@@H]2CCN(C3CCOCC3)C[C@@H]2O1` was 14.5%; that for `O=C(CNC(=O)c1ccccc1Cl)Nc1nccs1` was -9.72%. As for `CCOc1c(Cl)cccc1NCc1cc(C)on1`, the figure is -10.2%; as for `CCS(=O)(=O)NCCN1CCN(C(C#N)c2ccccc2)CC1` (centres undefined), 19.4%; as for `COCC[C@]1(O)CCN(CC(=O)NCc2ccccn2)C[C@H]1C`, 25.4%. As to `Cc1cc(C(=O)N(CC2CCCO2)c2ccncc2)c(C)o1` (centres undefined), the INHIBITION amounted to 26.4%. In the case of `CCn1ncc(S(=O)(=O)N2CCCC3(CC=CNC3=O)C2)c1C` (centres undefined), the INHIBITION came out at 46.2%. As for `CCOCCNC(=O)c1cnc(Sc2nccn2C)c(Cl)c1`, the figure is 50.8%.

With `CC(C)c1nc(C2CCCN2C(=O)c2ccc(C#N)cn2)no1` (centres undefined), the INHIBITION was 22.9%. In the case of `CCN1Cc2cc(F)ccc2N(CC(O)C(F)(F)F)CCC1=O` (centres undefined), the INHIBITION came out at 47.2%. Regarding `CC(C)N(C)S(=O)(=O)c1ccc2c(c1)CCN(C(=O)c1cnccn1)C2`, the INHIBITION was 28.8%.

Take `Cc1cccc(COC2COC3(CCN(S(C)(=O)=O)CC3)C2)n1` (centres undefined): the INHIBITION was 44.2%. `CO[C@H]1CN(C(=O)OC(C)(C)C)CC1NCc1cc[nH]c1` (some centres undefined): the INHIBITION was 38.7%. The value for `Cc1cc(N2CCC3(CCCN(CCO)C3=O)C2)nc2ccccc12` (centres undefined) was 57.2%; that for `c1ccc(-c2cccc(N3CCC(NCCc4cscn4)CC3)c2)cc1` was 69.9%. As for `CC(C)CN1CC(O)CN(S(=O)(=O)c2ccc(F)cc2)CC1=O` (centres undefined), the figure is 34.3%.

Regarding `Cn1ccnc1CN1CCN(c2ccc(C#N)cc2F)CC1`, the INHIBITION is listed as 53.3%. As for `Cc1cnn(CCC(=O)NC2CCc3nc(C)cn3C2)c1` (centres undefined), the figure is 5.9%; as for `C[C@@H]1CN(C2CCN(c3ccccc3F)CC2)CC[C@]1(C)O`, 7.31%. As for `CC(C)(C)C1SCC(=O)Nc2c1c(O)nn2C1CCCCC1` (centres undefined), the figure is 37.4%. With `CCOC(=O)c1c(NC(=O)CN2CCN(C(C)=O)CC2)sc(C)c1C`, the INHIBITION is on record as -13.5%.

With `Cn1c(=O)c2cc(C(=O)NCCc3ccccc3)ccc2n(C)c1=O`, the INHIBITION is recorded as -0.371%. `COCC1CC2(CCN(C(=O)c3cnc4ccccc4c3)CC2)CO1` (centres undefined): the INHIBITION is 42.1%.

As to `CCc1ncc2c(n1)CN(C(=O)CNC(=O)C(C)C)C2`, the INHIBITION was 10.3%. As for `O=C(c1cccc(Cn2ccnc2)c1)N1CCCC(n2ccnc2)C1` (centres undefined), the figure is 22.3%; as for `CC(=O)N1CCCCCC1C1CCN(Cc2nnc(C(C)(C)C)o2)CC1` (centres undefined), 66.5%; as for `Cc1cnn(C2CCCN(C(=O)c3cn4ccccc4n3)C2)c1` (centres undefined), 22.3%. Take `FC(F)(F)COCCN1CCOC(Cn2cccn2)C1` (centres undefined): the INHIBITION is listed as 40%. Regarding `CC(=O)N1CCCC1c1nnn2cc(-c3ccncc3)ccc12` (centres undefined), the INHIBITION worked out at 61.9%. As for `Cc1ccc(-c2nc(CN3CCN(CCO)CC3)co2)cc1`, the figure is 27.4%; as for `COCCN1C[C@@H]2[C@@H](OC)CCN(Cc3cccs3)[C@@H]2C1`, 16.8%; as for `N#Cc1ccccc1OCCN1CCCCC1C(=O)N1CCOCC1` (centres undefined), 47.1%. As for `CCCNC(=O)c1cc2c([nH]c1=O)CC(c1cccs1)CC2=O` (centres undefined), the INHIBITION is 41.8%. Consider `CCN(CC)S(=O)(=O)c1ccc(C(F)(F)F)cc1C#N`, for which the INHIBITION is reported as 27.6%. On to `COc1ccccc1C(=O)N1Cc2cc(C)ccc2OCC1CN(C)C` (centres undefined), for which the INHIBITION was determined as 60.3%. The value for `CCN1CCO[C@@H]2CN(S(=O)(=O)c3cccs3)CC[C@@H]2C1` was 15.6%; that for `CN(CCN1CCN(c2ccccc2)CC1)C(=O)Nc1ccccn1` was 45.4%. The value for `O=C1CCC2(CCCN(Cc3ccccc3F)C2)N1CC1CC1` (centres undefined) was -19.6%.

For the compound `O=C(c1ccc(F)cc1)N1CC[C@H]2[C@H]1CCN2CC1CCOCC1`, the INHIBITION stood at 64.9%. Consider `CCc1nc(CN(CC(N)=O)C(C)C)cs1`, for which the INHIBITION worked out at 22.5%.

On to `CCN1Cc2nccn2CC(COCc2csc(C)n2)C1` (centres undefined), for which the INHIBITION is listed as 8.66%.

On to `COC(=O)c1ccc(CN(C)C(=O)c2cnsn2)cc1`, for which the INHIBITION is recorded as 64.1%. As to `Cc1cc(C(=O)N2CCc3nnc(N)cc3C2)c(C)n1-c1ccccc1`, the INHIBITION came out at 89.3%. For `N#Cc1ccc(F)c(CN2CCCCC2Cn2cccn2)c1` (centres undefined), the INHIBITION is -36.1%. Take `Cc1nc(CN(C)C2CCN(CCc3ccc4c(c3)CCO4)C2)no1` (centres undefined): the INHIBITION is on record as -8.11%. As to `CCc1cnc(N2CCC3(CC2)CN(c2cccnc2)C(=O)CO3)nc1`, the INHIBITION is 47.2%.

Take `Cc1nnc(N2C[C@H]3OCC[C@H]3[C@H](C(=O)NCC3CC3)C2)s1`: the INHIBITION was 66.9%. Take `Cc1nn(C)c(C)c1CNC(=O)c1cc(NC(=O)C2CC2)n(C)n1`: the INHIBITION is recorded as 31.35%. Take `CCOc1ccc(S(=O)(=O)NC(=O)CC2CCCO2)cc1` (centres undefined): the INHIBITION was determined as -4.94%. The value for `Cc1nc2cc(NC(=O)Cn3ncc(N4CCCC4)cc3=O)ccc2s1` was 41.2%.

In the case of `CC(C)Cc1cc(C(=O)N2CCC(N3CCCC3)CC2)cc(O)n1`, the INHIBITION is given as 24.4%. In the case of `Cc1cc(=O)c(C(=O)N2CCN(C)c3ccccc3C2)c[nH]1`, the INHIBITION amounted to 43.9%. Consider `CCn1cnnc1C1CCN(C(=O)c2ccccc2F)CC1`, for which the INHIBITION was 21%. As for `CN(Cc1ncnn1C)c1ccnc(Cc2ccccc2)n1`, the figure is -7.16%; as for `COc1ccccc1C(=O)Nc1ccc(OC2CCN(C)CC2)cc1`, -25.6%. The value for `CN1CCN(C2CCN(Cc3cn4ccccc4n3)CC2)C1=O` was -22.3%; that for `Cc1ccsc1C(=O)NC(C)c1ccc2c(c1)CCC(=O)N2` (centres undefined) was 11.7%. Take `Fc1cnc(N2CC[C@@H]3CN(Cc4ccncc4)CCO[C@@H]3C2)nc1`: the INHIBITION was 8.85%. As for `CCN(C)CC1CCN(C(=O)Nc2ccc(-c3csnn3)cc2)C1` (centres undefined), the figure is -32.3%. As to `CC(NC(=O)NCc1ccccn1)c1ccc2c(c1)CCC(=O)N2` (centres undefined), the INHIBITION is -75.2%.

Regarding `O=C(NCCn1cccn1)c1nnc2ccccc2n1`, the INHIBITION was determined as 68.5%. As for `O=C(NCc1ccco1)Nc1cccc(S(=O)(=O)C(F)F)c1`, the figure is 42.4%; as for `COc1cc(C(=O)N2CCC(O)(CN3CCOCC3)C(C)(C)C2)ccn1` (centres undefined), 7.93%.
